These results are taken from PubChem BioAssay (Tox21).

Results filed as inconclusive are left out. Calls of active or inactive are those of the source. Unless noted, the call rests on the fitted dose curve; in most records, active means well fitted curve in the direction sought with a large enough effect in the repeat runs; inconclusive means weak or mixed curves; inactive means no such curve, though single readings can be large; an effect the other way counts as inactive or inconclusive.

A short description of assay [1]: qHTS assay to test for compound auto fluorescence at 535 nm (green) in HEK293 cells (AID 720680).
The nature of assay [2]: qHTS assay to test for compound auto fluorescence at 460 nm (blue) in HEK293 cell free culture (AID 720681). In a few lines:
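Blue fluorescence (Ex 405/Em 460 nm, triamterene-equivalent) was read immediately after pin transfer of compound or DMSO into medium (DMEM, 10% FBS) without cells.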
In general terms: In qHTS, concentration-response curves come from the screen itself.

Assay [3] is described as follows: qHTS assay to test for compound auto fluorescence at 535 nm (green) in HEK293 cell free culture (AID 720682). In a few lines:
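Compounds were pin-transferred into cell-free DMEM with 10% FBS, and green fluorescence was read at excitation 485 nm and emission 535 nm. Intensities were expressed as fluorescein-equivalent values.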

A short description of assay [4]: qHTS assay to test for compound auto fluorescence at 590 nm (red) in HEK293 cell free culture (AID 720683). Summed up: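 Red-channel autofluorescence of compounds in culture medium (DMEM, 10% FBS), no cells, measured at 540/590 nm. Rose Bengal sodium is the reference fluorophore for equivalence.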
Assay [5] in a line: qHTS assay to test for compound auto fluorescence at 590 nm (red) in HepG2 cell free culture (AID 720684). Summed up:
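Steps: dispense MEM/10% FBS medium, no cells; pin compound or DMSO vehicle; read red channel, Ex/Em 540/590 nm. Output given as Rose Bengal sodium equivalents.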

Assay [6] in a line: qHTS assay to test for compound auto fluorescence at 460 nm (blue) in HepG2 cell free culture (AID 720685). Summed up:
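Compound (23 nL) or DMSO pinned into cell-free MEM with 10% FBS; blue fluorescence read at 405/460 nm excitation/emission, expressed as auto-fluorescence equivalency to triamterene.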

The nature of assay [7]: qHTS assay to test for compound auto fluorescence at 535 nm (green) in HepG2 cell free culture (AID 720686).
Assay [8] in a line: qHTS assay to test for compound auto fluorescence at 460 nm (blue) in HepG2 cells (AID 720687). In a few lines:
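Blue-channel autofluorescence (Ex/Em 405/460 nm, triamterene-equivalent) was measured after 1 hr compound exposure at 37 C, 5% CO2. Cells were HepG2, plated overnight at 37 C in MEM plus 10% FBS.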

The target in assay [9] is Glucocorticoid receptor (Homo sapiens) (UniProt P04150). Description: qHTS assay to identify small molecule agonists of the glucocorticoid receptor (GR) signaling pathway (AID 720691; active means well fitted activation curve with a large enough effect in the signal ratio in the repeat runs, not every such curve was filed as active; the % refers to the signal ratio). To be noted: GR-bla HeLa, beta-lactamase reporter ratio, 18 h; activation: at 62.4 µM (top of the series). Summed up: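 Fluorescence intensity from LiveBLAzer B/G FRET substrate (2 h, room temperature) reports beta-lactamase expression driven by the glucocorticoid response element in GR-bla HeLa cells after 18 h compound exposure at 37 C.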

Assay [10] can be described thus: qHTS assay to identify small molecule antagonists of the glucocorticoid receptor (GR) signaling pathway - cell viability counter screen (AID 720693). Further: nearly all actives have a fitted effect of over 55% in size.
Assay [11] can be described thus: qHTS assay to identify small molecule antagonists of the androgen receptor (AR) signaling pathway - cell viability counter screen (AID 743033; further: nearly all actives have a fitted effect of over 45% in size).
Assay [12] concerns the target Androgen receptor (Homo sapiens) (UniProt P10275). The experiment in a line: qHTS assay to identify small molecule agonists of the androgen receptor (AR) signaling pathway using the MDA cell line (AID 743040; further: nearly all actives have a fitted effect of over 20% in size). In a few lines: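 Cells plated, 5 h at 37C/0% CO2; compound or DMSO pinned; 16 h at 37C; ONE-Glo added; luminescence measured after 30 min at room temperature. Reporter line: MDA-kb2 with MMTV-luciferase responsive to AR and GR.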

The nature of assay [13]: qHTS assay to identify small molecule antagonists of the androgen receptor (AR) signaling pathway using the MDA cell line - cell viability counter screen (AID 743041; further: nearly all actives have a fitted effect of over 45% in size). In a few lines:
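Cells were plated at 3,000 per well and left 5 h. Compounds in DMSO were then pinned in, followed by R1881. After 16 h at 37C, CellTiter-Fluor fluorescence gave viability.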

Assay [14] deals with Androgen receptor (Homo sapiens) (UniProt P10275). The experiment in a line: qHTS assay to identify small molecule antagonists of the androgen receptor (AR) signaling pathway using the MDA cell line (AID 743042; further: nearly all actives have a fitted effect of over 55% in size). Summed up:
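Antagonist mode: compounds plus R1881 agonist added to MDA-kb2 AR-luc cells, incubated 16 h at 37C. Luciferase reporter luminescence quantified, with multiplexed CellTiter-Fluor readout for cell viability.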

Assay [15] is described as follows: qHTS assay for identifying genotoxic compounds that show differential cytotoxicity against isogenic chicken DT40 cell lines with known DNA damage response pathways - Rev3 mutant cell line (AID 743014). Further: potency means the concentration at half of the fitted maximal effect; nearly all actives have a fitted effect of over 55% in size.
Assay [16] is described as follows: qHTS assay for identifying genotoxic compounds that show differential cytotoxicity against isogenic chicken DT40 cell lines with known DNA damage response pathways - Rad54/Ku70 mutant cell line (AID 743015). Further: nearly all actives have a fitted effect of over 60% in size. Further: potency means the concentration at half of the fitted maximal effect.
Assay [17] can be described thus: qHTS assay for identifying genotoxic compounds that show differential cytotoxicity against isogenic chicken DT40 cell lines with known DNA damage response pathways - wild type cell line (AID 743012). Further: nearly all actives have a fitted effect of over 60% in size. Further: potency means the concentration at half of the fitted maximal effect. In a few lines: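 Wild type DT40, 300 cells/well, ~0.5 h settle at 37 C/5% CO2; compounds in DMSO added by pintool; 40 h at 37 C/5% CO2; CellTiter-Glo, 30 min RT; luminescence.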

The target of assay [18] is Androgen receptor (Homo sapiens) (UniProt P10275). Description: qHTS assay to identify small molecule antagonists of the androgen receptor (AR) signaling pathway (AID 743035; active means well fitted inhibition curve with a large enough effect in the signal ratio in the repeat runs, not every such curve was filed as active; the % refers to the signal ratio). Summed up:
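Fluorescence from a beta-lactamase FRET substrate (LiveBLAzer B/G, 2 h, room temperature) measured inhibition of R1881-stimulated signaling in GeneBLAzer AR-UAS-bla HEK293 cells exposed to compound for 16 h at 37C.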

Assay [19] has the same target. The experiment in a line: qHTS assay to identify small molecule agonists of the androgen receptor (AR) signaling pathway (AID 743036; active means well fitted activation curve with a large enough effect in the signal ratio in the repeat runs, with a control signal flat, not every such curve was filed as active; the % refers to the signal ratio). Summed up: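 Activation was read as beta-lactamase FRET signal from LiveBLAzer B/G substrate, added for 2 h at room temperature. Before that, GeneBLAzer AR-UAS-bla GripTite (HEK293) cells had 16 h compound exposure at 37C.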

Sequence of Glucocorticoid receptor (Homo sapiens) (P04150 whole entry, looked up): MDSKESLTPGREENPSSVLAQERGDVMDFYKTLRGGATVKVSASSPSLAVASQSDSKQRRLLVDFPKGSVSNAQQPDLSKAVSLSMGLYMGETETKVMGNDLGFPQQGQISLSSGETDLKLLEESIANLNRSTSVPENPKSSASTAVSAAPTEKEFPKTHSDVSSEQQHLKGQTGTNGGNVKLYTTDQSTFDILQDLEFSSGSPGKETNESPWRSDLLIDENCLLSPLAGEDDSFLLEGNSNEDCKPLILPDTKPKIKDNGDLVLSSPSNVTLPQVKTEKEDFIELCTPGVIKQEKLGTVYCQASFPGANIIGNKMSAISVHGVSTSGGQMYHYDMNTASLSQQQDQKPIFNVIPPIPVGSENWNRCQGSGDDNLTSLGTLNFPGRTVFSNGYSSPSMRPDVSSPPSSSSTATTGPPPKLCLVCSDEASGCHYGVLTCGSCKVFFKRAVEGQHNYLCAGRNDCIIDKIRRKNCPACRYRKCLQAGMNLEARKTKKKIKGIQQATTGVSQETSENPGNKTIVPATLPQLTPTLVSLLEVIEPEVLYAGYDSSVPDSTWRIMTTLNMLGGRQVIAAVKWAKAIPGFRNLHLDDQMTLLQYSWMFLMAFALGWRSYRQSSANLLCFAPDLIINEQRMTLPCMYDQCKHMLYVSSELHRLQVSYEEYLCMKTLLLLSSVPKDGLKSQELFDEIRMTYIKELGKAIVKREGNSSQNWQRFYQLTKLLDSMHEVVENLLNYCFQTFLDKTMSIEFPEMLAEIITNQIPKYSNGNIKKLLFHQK
Sequence of Androgen receptor (Homo sapiens) (P10275 whole entry, looked up): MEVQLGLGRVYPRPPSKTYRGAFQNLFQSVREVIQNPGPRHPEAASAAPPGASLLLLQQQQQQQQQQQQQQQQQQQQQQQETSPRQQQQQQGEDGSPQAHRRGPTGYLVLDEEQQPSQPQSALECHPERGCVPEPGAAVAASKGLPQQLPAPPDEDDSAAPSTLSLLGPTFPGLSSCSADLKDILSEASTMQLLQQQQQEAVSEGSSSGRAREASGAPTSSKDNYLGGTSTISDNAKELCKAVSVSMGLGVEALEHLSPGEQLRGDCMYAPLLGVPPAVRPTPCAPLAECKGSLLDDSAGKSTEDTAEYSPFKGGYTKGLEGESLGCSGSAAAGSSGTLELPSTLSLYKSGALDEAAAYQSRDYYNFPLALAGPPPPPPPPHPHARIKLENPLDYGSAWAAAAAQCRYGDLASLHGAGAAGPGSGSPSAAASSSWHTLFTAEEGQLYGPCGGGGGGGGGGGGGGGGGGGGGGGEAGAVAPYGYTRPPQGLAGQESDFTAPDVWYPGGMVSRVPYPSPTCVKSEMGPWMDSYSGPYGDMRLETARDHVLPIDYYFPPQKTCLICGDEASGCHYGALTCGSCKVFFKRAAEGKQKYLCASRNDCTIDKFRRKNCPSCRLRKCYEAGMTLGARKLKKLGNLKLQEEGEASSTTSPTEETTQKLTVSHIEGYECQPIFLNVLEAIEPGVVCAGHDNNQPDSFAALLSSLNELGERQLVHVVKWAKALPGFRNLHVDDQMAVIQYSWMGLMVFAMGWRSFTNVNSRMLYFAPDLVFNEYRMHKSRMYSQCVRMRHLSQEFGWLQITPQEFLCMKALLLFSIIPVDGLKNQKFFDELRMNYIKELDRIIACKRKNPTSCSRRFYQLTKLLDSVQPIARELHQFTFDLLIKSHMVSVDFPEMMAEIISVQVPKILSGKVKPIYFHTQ

In the case of `C=C1c2c(Cl)ccc(O)c2C(O)=C2C(=O)[C@]3(O)C(O)=C(C(N)=O)C(=O)[C@@H](N(C)C)[C@@H]3[C@@H](O)[C@H]12`, the Potency result in [1], in assay [2], in assay [3], in assay [4], in assay [5] and in assay [7] was “inactive” each time. In addition, the Potency entry in assay [9], in [10], in [11], in assay [12], in assay [13] and in assay [14] was “inactive” each time. The compound was called inactive in [6] and in [8].
For the compound `CCN(CC)CCCC(C)Nc1cc(/C=C/c2ccccc2Cl)nc2cc(Cl)ccc12` (configuration not stated), the Potency entry in [1], in assay [2], in [3], in assay [4], in assay [5] and in assay [7] was “inactive” in each case. In addition, the Potency result in assay [9], in assay [10] and in [13] was “inactive” in each case. In addition, the compound was classed as inactive in assay [6] and in [8]. Also, the Potency in assay [15] and in [16] was 29.8 µM (active) in each case.
As for `C=Cc1c(C)c2cc3nc(cc4[nH]c(cc5nc(cc1[nH]2)C(C)=C5CCC(=O)OC)c(CCC(=O)O)c4C)[C@@]1(C)C3=CC=C(C(=O)OC)[C@H]1C(=O)OC`, the Potency result in assay [1], in assay [2], in assay [3], in assay [4], in assay [5] and in assay [7] was “inactive” each time. The Potency entry in [9], in assay [10] and in assay [11] was “inactive” throughout. Further, the compound was classed as inactive in assay [6] and in [8].
`CC1(O)CCC(C(C)(C)O)CC1` (configuration not stated): the Potency entry in assay [1], in [2], in assay [3], in assay [4], in [5] and in [7] was “inactive” each time. For the same compound, the Potency entry in [9], in assay [10], in [17], in assay [16], in assay [11] and in assay [13] was “inactive” in each case. Moreover, the result in assay [6] and in [8] was inactive.
Take `CC(=O)O[C@H]1CC[C@@]2(C)C(=CC[C@@H]3[C@@H]2CC[C@]2(C)C(c4cccnc4)=CC[C@@H]32)C1`: the Potency entry in assay [1], in assay [2], in [3], in assay [4], in [5] and in assay [7] was “inactive” in each case. Moreover, the Potency entry in assay [9], in assay [10], in assay [11], in assay [18], in [19] and in assay [12] was “inactive” each time. Also, the Potency result in assay [13] and in [14] was “inactive” each time. For the same compound, the compound was called inactive in assay [6] and in assay [8]. Besides, the Potency in assay [17] was 5.31 µM (active).
For `CCc1ccc2c(c1)N(CC(C)CN(C)C)c1ccccc1S2` (configuration not stated), the Potency result in [1], in assay [2], in [3], in assay [4], in assay [5] and in assay [7] was “inactive” each time. Besides, the Potency entry in assay [9] is “inactive”. Moreover, the compound was classed as inactive in [6] and in assay [8]. The Potency is 6.68 µM (active) in [17], 5.31 µM (active) in assay [15] and 8.41 µM (active) in assay [16].
In the case of `COc1cc(NCCCC(C)N)c2ncccc2c1` (configuration not stated), the Potency result in assay [1], in assay [2], in assay [3], in assay [4], in [5] and in assay [7] was “inactive” in each case. The Potency result in assay [9], in [10], in assay [11], in assay [12], in assay [13] and in assay [14] was “inactive” each time. Also, the outcome in [6] and in assay [8] was inactive. Besides, the values for the Potency in assay [17] and in assay [16] were 29.8 µM (active) and 21.1 µM (active), respectively.
